The results in this text go back to PubChem BioAssay (Tox21).

Results filed as inconclusive are left out. A number with no mark means an inactive call. The source made the active and inactive calls. Calls follow the shape of the dose curve; as a rule, active = well fitted cell-killing curve with a large enough effect in the repeat runs; inconclusive = weak or mixed curves; inactive = flat fitted curve, though single readings scatter.
% is scaled to controls: 0 for no effect and ±100 for the full control effect.

The nature of the assay: qHTS assay to identify small molecule antagonists of the TGF-beta/Smad signaling pathway - cell viability counter screen (AID 1346824). Also: nearly all actives have a fitted effect of over 50% in size. The settings on record: SBE-bla HEK293T viability, CellTiter-Glo luminescence; series mostly up to 76.8 µM; viability change, negative = cytotoxic: at the top concentration. The text has this:
U.S. Tox21 Program National Center for Advancing Translational Sciences [NCATS] NIH Chemical Genomics Center [NCGC] U.S. Environmental Protection Agency [EPA] National Institutes of Environmental Health Sciences [NIEHS] National Toxicology Program [NTP] U.S. Food and Drug Administration [FDA] Tox21 Assay Overview: Transforming growth factor beta (TGF-beta) superfamily consists of a large number of structurally related dimeric proteins that act as hormones or local mediators in regulating a wide range of biological functions. This superfamily includes TGF-betas themselves, the bone morphogenetic proteins (BMPs) and the activins. These ligands induce oligomerization of serine/threonine receptor kinases and phosphorylate the cytoplasmic signaling molecules of Smad protein family. CellSensor SBE-bla HEK 293T cell line (Life Technologies, Carlsbad, CA), responsive to TGF-beta was used to screen Tox21 10K compound library for identification of agonists/antagonists of the Smad signaling pathway. This cell line contains a beta-lactamase reporter gene under control of the Smad binding element (SBE) stably integrated into HEK 293T cells. Also cytotoxicity of the compounds was tested in parallel by measuring the cell viability using CellTiter-Glo assay system in the same wells.
Tox21 Assay Protocol Summary: SBE-bla HEK 293T cells were dispensed at 4,000/well in 5 uL of assay medium into black wall/clear-bottom 1536-well plates using a Multidrop Combi (ThermoFisher Scientific, Waltham, MA) dispenser. After the assay plates were incubated at 37 C and 5% CO2 for an overnight, 23 nL of compounds dissolved in DMSO, positive controls or DMSO only was transferred to the assay plate by a Pintool station (Kalypsys, San Diego, CA). Compound transfer was followed by the addition of 1 uL of 0.25 ng/mL TGF-beta1 or assay buffer using two separate tips of Flying Reagent Dispenser (FRD, Aurora Discovery, San Diego, CA). The assay plates were incubated at 37 C and 5% CO2 for 5 hr. One uL of LiveBLAzer B/G FRET substrate (Life Technologies) was added using a Flying Reagent Dispenser (FRD, Aurora Discovery, San Diego, CA) and the plates were incubated at room temperature for 2 hr. Fluorescence intensity (405 nm excitation, 460 nm and 530 nm emissions) was measured using an Envision plate reader (PerkinElmer, Shelton, CT). For cytotoxicity read, 4 uL of CellTiter-Glo reagent (Promega Corporation, Madison, WI) was added to each well of the assay plates using FRD. After 30 min incubation at room temperature, the luminescence intensity was measured using ViewLux plate reader (PerkinElmer).
A general note: qHTS replaces the single test concentration by a dilution series.
As for `CC(C)=CCl`, the outcome was inactive.

Consider `CCOCC(=O)O`, for which the compound was called inactive. Still for that read-out and setting: as for `CCCCOC(=O)c1ccc(N)cc1`, the entry is “inactive”; as for `COc1ccc(CCC(C)=O)cc1`, “inactive”; as for `Cc1ccc([N+](=O)[O-])cc1S(=O)(=O)O`, “inactive”. Take `CC(C)(C)c1cc(Cc2cc(C(C)(C)C)c(O)c(C(C)(C)C)c2)cc(C(C)(C)C)c1O`: the call was inactive. The same measure, in the same setting: to `O=C1C(c2[nH]c3ccccc3c2O)=Nc2ccccc21` belongs “inactive”; to `C[C@]12CC[C@@H]3c4ccc(O)cc4CC[C@H]3[C@@H]1C[C@@H](O)[C@@H]2O`, “inactive”.

On to `C=C(C)C(=O)OCC(C)C`, for which the result was inactive. On the same count and under the same terms, to `CCNc1cccc(C)c1` belongs “inactive”; to `C=CC(=O)OCCC(=O)O`, “inactive”. The same measure, in the same setting: to `CC(=O)c1ccc(O)cc1` belongs “inactive”.

In the case of `CN/C(=C\[N+](=O)[O-])NCCSCc1csc(CN(C)C)n1`, the compound was classed as inactive.

Take `CCCCCCCCCCCCCCCC(=O)OC(C)C`: the compound was classed as inactive. As to `CC(C)c1cccc(C(C)C)c1`, the call was inactive. Still for that read-out and setting: to `O=C(O)c1ccc(C(=O)O)c(C(=O)O)c1` belongs “inactive”. Still for that read-out and setting: to `C=C(C)[C@H]1CC=C(C)C(=O)C1` belongs “inactive”; to `Brc1ccc(Br)c(Br)c1`, “inactive”; to `CCCCCC(=O)O`, “inactive”.

In the case of `CC(C)CC(C)O` (stereo not given), the compound was classed as inactive.

For the compound `OC1C(O)C(O)C(O)C(O)C1O` (stereo not given), the compound was called inactive. For `CC(=O)OCc1ccco1`, the call was inactive. The same measure, in the same setting: as for `CCNc1ccccc1`, the entry is “inactive”; as for `C=CC[N+](C)(C)CC=C`, “inactive”; as for `COC(=O)c1cccnc1`, “inactive”.

In the case of `CCO[Si](CCC#N)(OCC)OCC`, the compound was called inactive.

As for `CCCCCCCCCCO`, the result was inactive. Still for that read-out and setting: to `NCCCCCCN` belongs “inactive”; to `OCc1cccc(Oc2ccccc2)c1`, “inactive”. With `NCCNCCN`, the compound was classed as inactive. Still for that read-out and setting: as for `NC(=S)NNC(N)=S`, the entry is “inactive”. `CC(C)CCCCCCCOC(=O)CCCCC(=O)OCCCCCCCC(C)C`: the “viability change, negative = cytotoxic” value was -1.08%. With `CSc1ccc(Cl)cc1`, the outcome was inactive. On the same count and under the same terms, as for `CC(=O)CC(C)(C)O`, the entry is “inactive”.

With `O=c1[nH]cnc2[nH]ncc12`, the compound was classed as inactive. On the same count and under the same terms, to `CCOC(=O)c1ccc(N)cc1` belongs “inactive”; to `COc1ccc(OC)cc1`, “inactive”. Still for that read-out and setting: to `C[C@]12CCC(=O)C=C1CC[C@@H]1[C@@H]2[C@@H](O)C[C@@]2(C)[C@H]1CC[C@]2(O)C(=O)CO` belongs “inactive”.

Turning to `CC(C)OC(=O)COc1ccc(Cl)cc1Cl`, the call was inactive. On the same count and under the same terms, as for `COCCCN`, the entry is “inactive”.
